Screens (PubChem)
ROC1-CUL1 inh: inhibitors of human ROC1-CUL1 ubiquitin ligase activity | 140,000 compounds, 0.6% hits | inhibition, % at 10 µM | in vitro K48 di-Ub FRET, acceptor:donor ratio, 45 min | P62877+Q13616; in the data active = inhibition above about 25%
Target sequence (P62877 whole entry, looked up): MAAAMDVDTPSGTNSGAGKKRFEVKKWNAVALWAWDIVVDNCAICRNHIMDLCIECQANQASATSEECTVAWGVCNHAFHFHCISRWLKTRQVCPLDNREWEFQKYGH
Target sequence (Q13616 whole entry, looked up): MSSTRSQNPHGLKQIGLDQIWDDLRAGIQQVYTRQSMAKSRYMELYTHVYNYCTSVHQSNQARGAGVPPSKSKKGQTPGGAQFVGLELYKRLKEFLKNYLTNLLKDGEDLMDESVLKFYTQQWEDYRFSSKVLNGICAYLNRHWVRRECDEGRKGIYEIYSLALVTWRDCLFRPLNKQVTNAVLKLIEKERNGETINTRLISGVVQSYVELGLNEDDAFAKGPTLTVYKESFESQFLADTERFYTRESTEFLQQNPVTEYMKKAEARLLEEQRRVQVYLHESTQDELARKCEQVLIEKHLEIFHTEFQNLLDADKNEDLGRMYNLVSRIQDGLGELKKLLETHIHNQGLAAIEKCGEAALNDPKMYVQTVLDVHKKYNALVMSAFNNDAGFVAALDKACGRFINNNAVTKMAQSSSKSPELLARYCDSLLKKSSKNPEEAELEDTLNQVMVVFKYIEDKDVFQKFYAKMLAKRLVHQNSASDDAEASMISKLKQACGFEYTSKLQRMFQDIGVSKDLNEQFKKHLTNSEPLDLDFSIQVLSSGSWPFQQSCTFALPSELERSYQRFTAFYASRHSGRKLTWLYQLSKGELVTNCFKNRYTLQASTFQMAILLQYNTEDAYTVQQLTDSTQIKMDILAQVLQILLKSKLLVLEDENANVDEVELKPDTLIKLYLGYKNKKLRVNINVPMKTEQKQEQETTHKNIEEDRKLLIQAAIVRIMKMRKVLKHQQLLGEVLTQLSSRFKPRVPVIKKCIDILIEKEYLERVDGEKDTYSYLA
* = called active by the depositor. The sample as a whole holds a higher share of hits than the screen did.

SMILES | ROC1-CUL1 inh
CC(C)(O)C(=O)/C=C/c1cccc2ccccc12 | 54*
CN=C1CC(SC)=C1c1ccccc1 | -4
CCN1C(=O)/C(=C/c2ccc(F)c(Br)c2)SC1=S | 2
COc1ccc(C(=O)c2coc3c2C(=O)C(=O)C(Br)=C3)cc1 | 102*
Cc1ccc(OCC(=O)Nc2ccccc2C(=O)OCC(=O)c2ccc(Cl)cc2)cc1C | 0
CCOC(=O)c1c(-c2ccc(F)cc2)csc1NC(=O)CSc1nc2ccccc2c(=O)n1-c1ccccc1 | 4
Cc1ccc(-c2cc(NS(=O)(=O)c3ccccc3)n(-c3ccccc3)n2)cc1 | -4
COc1ccc(/C=C2/C(=O)NN(c3cccc(C)c3)C2=O)cc1 | 5
CCC(=O)Nc1cc(S(=O)(=O)N2CCC(C)CC2)ccc1OC | -1
COc1cc(/C=c2\sc3n(c2=O)C(c2ccccc2)C2=C(N=3)c3ccccc3CC2)cc(OC)c1O (stereo unspecified) | 5
CC(=O)Oc1cccc(/C=C2/C(=O)NN(c3cccc(Cl)c3)C2=O)c1 | 26*
CC1(C)OC2OC(C(O)c3cc(O)c4c(c3O)C(=O)c3ccccc3C4=O)C(C)(O)C2O1 (stereo unspecified) | 65*
COCCC(=O)N(CCN(C)C)CC1CCCN(Cc2ccccc2OC)C1 (stereo unspecified) | -5
COc1ccc2cc(C(C)NC3CCN(c4ccc(C(=O)N(C)C)cc4)CC3)ccc2c1 (stereo unspecified) | 0
Cc1c(N=Cc2cc3c(cc2[N+](=O)[O-])OCO3)cccc1[N+](=O)[O-] | 91*
O=C(c1cccc(F)c1)N1CCc2cc(S(=O)(=O)N3CCOCC3)ccc21 | -1
Cc1cc(/C=C2\C(=O)N(C)C(=S)N(c3ccccc3)C2=O)c(C)n1-c1cccc(C(=O)O)c1 | 28*
CN(Cc1ccon1)C(=O)c1csc2nc(-c3cccc(F)c3)cn12 | -4
CCCCCCSc1nnc2c(n1)OC(c1cccnc1)N(C(C)=O)c1ccccc1-2 (stereo unspecified) | 7
CC(C)C(C(=O)O)N1C(=O)/C(=C/c2ccc(F)cc2)SC1=S (stereo unspecified) | 15
O=C1N=C(Cc2ccc(N3CCOCC3)o2)C(=O)N1c1cccc(Cl)c1 | 8
COc1cc(/C=C2/C(=O)NN(c3ccc(Br)cc3)C2=O)cc(Br)c1OC | 7
CCOc1cc(/C=C2\C(=O)NN(c3ccc(Cl)cc3)C2=O)cc(I)c1O | 6
CCOC(=O)N1CCc2c(sc3[nH]c(=S)n(N)c(=O)c23)C1 | 1
COC(=O)c1csc([N+](=O)[O-])c1SCc1ccccc1 | 7
SMILES | ROC1-CUL1 inh
COC(=O)c1ccccc1-c1ccc(/C=C2\C(=O)NN(c3ccc(Br)cc3)C2=O)o1 | 11
Cc1ccc(N2C(=O)/C(=C/c3cc(C)n(-c4cccc(C(=O)O)c4)c3C)C(=O)N(C)C2=S)cc1 | 34*
Cc1ccc(C(=O)O)cc1-c1ccc(/C=C2\SC(=O)N(Cc3ccc(F)cc3)C2=O)o1 | -5
O=C(CCC1CCCC1)Nc1ccc(Nc2ccccc2)cc1 | 1
Cc1ccc(-c2nc3c(sc4ncccc43)c(=O)o2)cc1 | -1
Cc1ccc(C(=O)O)cc1-c1ccc(/C=C2\SC(=O)N(Cc3ccccc3)C2=O)o1 | 14
COc1cc(C(c2c(C)[nH][nH]c2=O)c2c(C)[nH][nH]c2=O)ccc1OC(=O)c1ccccc1F | -19
Cc1ccc(N2NC(=O)/C(=C/c3ccc(F)cc3)C2=O)cc1 | 71*
CSc1nccc(-c2cc(Cl)c3c(c2)CC(CNC(=O)c2cc(C(C)C)on2)O3)n1 (stereo unspecified) | -2
COc1ccc(C(=O)Nc2ccc3nsnc3c2)cc1OC | -9
Cc1ccc2[nH]c(-c3ccccc3)c(C(=O)c3ccccc3)c(=O)c2c1 | -7
CCOC(=O)c1ccc(N2NC(=O)/C(=C/c3ccc(-c4ccc(Br)cc4C(=O)O)o3)C2=O)cc1 | 98*
CC(C)CC(C)NC(=O)COc1ccccc1 (stereo unspecified) | 2
CCN(CC)c1ccc(C=C2C(=O)N(c3ccccc3)C(=O)N(c3ccccc3)C2=O)cc1 | -35
O=C(Nc1ccc(Br)c2cccnc12)c1cc(F)c(F)cc1Cl | 4
CNC(=O)c1ccc(C2CCCN2C(=O)CN(C)Cc2ccccn2)s1 (stereo unspecified) | 0
CN(C)Cc1ccccc1SC1c2ccccc2CSc2ccccc21 (stereo unspecified) | 6
COc1ccc(S(=O)(=O)N=C2C=C(Sc3ccc(C)cc3)C(=O)c3ccccc32)cc1 | -14
Cc1cccc(C)c1NC(=O)c1nnn(-c2ccccc2Cl)c1C | -10
COc1cc(-c2c(F)c(F)c(F)c(F)c2F)nc(N)n1 | 35*
CCN=C1CC=CC=C(C(=O)/C=C/c2ccc(Cl)cc2)C1=O | 79*
N#CC1C(=N)C(C#N)(C#N)[C@H](c2ccc(F)c(F)c2)[C@H]2CN(C(=O)OCc3ccccc3)CC=C12 (stereo partly specified) | -7
CCOC(=O)C1=C(C)N=c2s/c(=C/c3ccc(C(=O)O)cc3)c(=O)n2C1c1ccc(C(C)C)cc1 (stereo unspecified) | 90*
CCOc1cc(CC2=NC(=S)N(CC)C2=O)c(Br)cc1OCCO | 13
O=C1NN(c2ccc(I)cc2)C(=O)/C1=C\c1ccc(N2CCOCC2)cc1 | -3
COC(=O)c1c(NC(=O)c2ccc(Cl)c(Cl)c2)sc2c1C(C(=O)OC)CC2 (stereo unspecified) | -7
